# Experimental data: PMC8769072, “Proteome‐scale mapping of binding sites in the unstructured regions of the human proteome” (Molecular Systems Biology, 2022)
# Sequence of YES1 90-152, P07947 (P07947 90-152): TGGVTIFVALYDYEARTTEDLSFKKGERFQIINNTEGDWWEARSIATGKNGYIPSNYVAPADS
# Sequence of YAP1 169-207, P46937 (P46937 169-207): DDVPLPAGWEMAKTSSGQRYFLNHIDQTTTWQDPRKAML
Binder,"selected by phage display (YES1 90-152, P07947)","selected by phage display (YAP1 169-207, P46937)"
"MSGHTLPPLPVPGTNS [EPPK1, P58107]",confidence 3 (active),–
"EYEKLPAYLATSPIPT [LPIN2, Q92539]",–,confidence 3 (active)
"LQEQQQQQMHLQPPSY [TRERF1, Q96PN7]",–,confidence 2 (active)
"MGDLPPYPERPAQQPP [RSPH6A, Q9H0K4]",–,confidence 2 (active)
"APPPPGYHQNGVIRNQ [MYO1E, Q12965]",–,confidence 3 (active)
"EAPPPYSPIGDDVQLL [ARHGAP5, Q13017]",–,confidence 3 (active)
"SLDALKVFDGIPPPYD [RPL13AP3, Q6NVV1]",–,confidence 2 (active)
"SPSQYINEENLPVYPD [KNL1, Q8NG31]",–,confidence 2 (active)
"SSENPYATIRDLPSLP [PEAR1, Q5VY43]",confidence 4 (active),–
"SPQLPQYPGLQQAQTM [MED12L, Q86YW9]",–,confidence 3 (active)
"ASEVGSPPSYSEALLD [LDLRAD3, Q86YD5]",–,confidence 3 (active)
"DMLPALLRPPEPLPTP [SLC39A5, Q6ZMH5]",confidence 2 (active),–
"HSSRELPSRPDGVLHV [VWA5B2, Q8N398]",confidence 3 (active),–
"AYPPSYPSAMSPTHHL [FNDC3B, Q53EP0]",–,confidence 2 (active)
"DKPLPVPPTLRDLPPP [CBL, P22681]",confidence 4 (active),–
"VKRTLPSPPPEEAHLP [BSN, Q9UPA5]",confidence 3 (active),–

Binder,"selected by phage display (YES1 90-152, P07947)","selected by phage display (YAP1 169-207, P46937)"
"HQQPPPYPLMHHQMPP [SMARCC1, Q92922]",–,confidence 3 (active)
"PPPSYAATIASKLAIH [KLF5, Q13887]",–,confidence 3 (active)
"MPPPGYPHIPQALSTP [FOXJ3, Q9UPW0]",–,confidence 4 (active)
"RPLPSPAPPPPQLLEA [KIF26A, Q9ULI4]",confidence 2 (active),–
"ESLPSYLESSRVNTPV [ANK3, Q12955]",–,confidence 4 (active)
"IAPPQYVTTSASNIVS [ARID2, Q68CP9]",–,confidence 4 (active)
"TPRSSVELPPYSGTVL [USP10, Q14694]",–,confidence 2 (active)
"SPPAYHMHVFDRPYPL [CUEDC1, Q9NWM3]",–,confidence 3 (active)
"LLPPPPPGAPLPSLPF [SOBP, A7XYQ1]",confidence 2 (active),–
"NLRALPLPPRPPATST [RNF223, E7ERA6]",confidence 3 (active),–
"PTMTPPPYLPGPNASP [FOXI1, Q12951]",–,confidence 4 (active)
"QALPDYSLGPHYTSQK [CSRNP1, Q96S65]",–,confidence 2 (active)
"AEFQPPYFPPPYPQPP [TFAP2E, Q6VUC0]",–,confidence 2 (active)
"VDPSKHIRPVPSLPDV [VPS54, Q9P1Q0]",confidence 2 (active),–
"GSPMVPSYETSVSPQA [PIKFYVE, Q9Y2I7]",–,confidence 2 (active)
